For some of these results: Potency and affinity values are given separately.

Common to all, as to set-up: scale not given: direction of the effect not stated beside the values
Test [1] deals with Protein translocase subunit SecA (Escherichia coli (strain K12)) (UniProt P10408). Description: Assay to Identify E. coli SecA ATPase Inhibitors. It is filed as functional. As to conditions: 30 µM.
Test [2] has as its target T1, Ubiquitin-activating enzyme e1, putative (Leishmania donovani (strain BPK282A1)) (UniProt E9BSI1).
T1 sequence (whole entry): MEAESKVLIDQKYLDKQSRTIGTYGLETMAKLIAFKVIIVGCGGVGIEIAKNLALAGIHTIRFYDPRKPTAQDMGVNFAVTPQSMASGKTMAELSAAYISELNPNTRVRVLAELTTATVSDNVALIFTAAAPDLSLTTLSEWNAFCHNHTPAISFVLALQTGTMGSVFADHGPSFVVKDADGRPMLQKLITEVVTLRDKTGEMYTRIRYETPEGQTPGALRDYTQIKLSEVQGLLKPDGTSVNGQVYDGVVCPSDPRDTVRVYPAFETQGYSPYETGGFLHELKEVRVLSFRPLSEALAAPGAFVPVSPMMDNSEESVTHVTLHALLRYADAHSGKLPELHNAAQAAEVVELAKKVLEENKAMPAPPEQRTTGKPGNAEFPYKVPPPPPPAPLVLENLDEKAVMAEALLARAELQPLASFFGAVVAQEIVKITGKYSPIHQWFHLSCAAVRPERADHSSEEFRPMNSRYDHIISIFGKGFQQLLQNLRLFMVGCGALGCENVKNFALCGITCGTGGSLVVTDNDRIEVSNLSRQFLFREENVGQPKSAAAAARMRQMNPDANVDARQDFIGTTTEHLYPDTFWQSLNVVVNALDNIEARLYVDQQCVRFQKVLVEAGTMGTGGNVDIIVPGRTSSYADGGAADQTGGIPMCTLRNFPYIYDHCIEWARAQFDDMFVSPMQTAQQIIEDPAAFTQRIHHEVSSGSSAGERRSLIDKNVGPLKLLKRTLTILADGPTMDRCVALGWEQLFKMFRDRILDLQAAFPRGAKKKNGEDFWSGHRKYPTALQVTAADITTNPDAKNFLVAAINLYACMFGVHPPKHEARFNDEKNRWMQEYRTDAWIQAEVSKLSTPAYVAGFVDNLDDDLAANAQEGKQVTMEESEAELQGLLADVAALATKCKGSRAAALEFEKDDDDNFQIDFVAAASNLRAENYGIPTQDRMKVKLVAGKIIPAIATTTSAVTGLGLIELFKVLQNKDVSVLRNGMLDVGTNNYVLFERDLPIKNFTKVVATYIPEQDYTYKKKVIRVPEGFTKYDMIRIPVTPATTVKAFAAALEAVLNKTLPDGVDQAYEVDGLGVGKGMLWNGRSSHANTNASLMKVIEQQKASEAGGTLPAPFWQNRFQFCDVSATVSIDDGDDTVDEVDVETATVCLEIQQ
Description: Leishmania donovani Ubiquitin Activating Enzyme (LdE1). The format is functional. To be noted: 30 µM.

Test [3] has as its target AMP-activated protein kinase, AMPK (Homo sapiens) (UniProt P54646+O43741+P54619+Q9UGJ0+Q9Y478+Q13131+Q9UGI9). Description: AMP-dependent Kinase enzyme assay. An in vitro enzyme assay that detects ADP turnover that is directly proportional to AMPK activity. This uses naive AMPK that is activated during the assay with MK-8722. As to conditions: 30 µM. It is filed as functional.

Test [4] has as its target Sialic acid-binding Ig-like lectin 9 (Homo sapiens) (UniProt Q9Y336). Description: Hs-Siglec9 ALPHAscreen SOP 20170721. As to conditions: 10 µM. Background: Bead proximity is the source of the signal in Alpha formats.
Test [5] deals with Trypanosoma cruzi. Description: Trypanosoma cruzi phosphomannomutase and mannose-1-phosphate guanylyltransferase assay. The format is functional. To be noted: 10 µM.
Test [6] addresses T2, Arginase-2, mitochondrial (Homo sapiens) (UniProt P78540).
T2 sequence (whole entry): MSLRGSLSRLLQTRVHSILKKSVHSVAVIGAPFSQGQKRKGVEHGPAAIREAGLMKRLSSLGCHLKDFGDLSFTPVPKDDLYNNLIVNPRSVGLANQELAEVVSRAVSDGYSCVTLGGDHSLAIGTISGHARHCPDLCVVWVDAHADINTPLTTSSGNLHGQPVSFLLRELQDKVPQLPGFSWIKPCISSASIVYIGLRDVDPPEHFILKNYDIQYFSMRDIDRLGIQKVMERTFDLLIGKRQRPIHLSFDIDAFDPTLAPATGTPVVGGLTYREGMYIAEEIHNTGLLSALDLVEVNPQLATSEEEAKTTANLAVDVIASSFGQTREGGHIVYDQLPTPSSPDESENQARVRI
Description: in vitro enzyme assay to detect the production of urea directly proportional to the activity of Arginase II. Further: in the data most compounds retested in dose-response had high values. The format is functional. As to conditions: 33.3 µM.

Test [7] has as its target T3, Proteasome subunit beta (Trypanosoma cruzi) (UniProt O96673).
T3 sequence (whole entry): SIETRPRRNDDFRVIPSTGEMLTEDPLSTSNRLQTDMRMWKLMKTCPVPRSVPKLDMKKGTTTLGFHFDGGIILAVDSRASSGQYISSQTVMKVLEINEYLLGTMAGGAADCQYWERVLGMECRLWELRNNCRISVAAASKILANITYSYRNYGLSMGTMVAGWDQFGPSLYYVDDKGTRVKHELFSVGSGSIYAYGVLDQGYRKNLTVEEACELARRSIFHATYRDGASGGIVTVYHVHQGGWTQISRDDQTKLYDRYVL
Description: Trypanosoma cruzi proteasome chymotrypsin-like activity (TcProtChymo) assay. Further: in the data most compounds retested in dose-response had high values. It is filed as functional. As to conditions: 9.37 µM.

The species entered for test [8] is Homo sapiens. In words: To identify inhibition of the IFN signalling (Jak-Stat) pathway via expression of an eGFP reporter gene under the control of an IFN-stimulated response element (ISRE) containing MxA promoter. The format is functional. As to conditions: 30 µM. For orientation: A reporter such as luciferase makes a cellular process visible.
Test [9] deals with T4, Tyrosyl-tRNA synthetase, putative (Trypanosoma cruzi (strain CL Brener)) (UniProt Q4DSP6).
T4 sequence (whole entry): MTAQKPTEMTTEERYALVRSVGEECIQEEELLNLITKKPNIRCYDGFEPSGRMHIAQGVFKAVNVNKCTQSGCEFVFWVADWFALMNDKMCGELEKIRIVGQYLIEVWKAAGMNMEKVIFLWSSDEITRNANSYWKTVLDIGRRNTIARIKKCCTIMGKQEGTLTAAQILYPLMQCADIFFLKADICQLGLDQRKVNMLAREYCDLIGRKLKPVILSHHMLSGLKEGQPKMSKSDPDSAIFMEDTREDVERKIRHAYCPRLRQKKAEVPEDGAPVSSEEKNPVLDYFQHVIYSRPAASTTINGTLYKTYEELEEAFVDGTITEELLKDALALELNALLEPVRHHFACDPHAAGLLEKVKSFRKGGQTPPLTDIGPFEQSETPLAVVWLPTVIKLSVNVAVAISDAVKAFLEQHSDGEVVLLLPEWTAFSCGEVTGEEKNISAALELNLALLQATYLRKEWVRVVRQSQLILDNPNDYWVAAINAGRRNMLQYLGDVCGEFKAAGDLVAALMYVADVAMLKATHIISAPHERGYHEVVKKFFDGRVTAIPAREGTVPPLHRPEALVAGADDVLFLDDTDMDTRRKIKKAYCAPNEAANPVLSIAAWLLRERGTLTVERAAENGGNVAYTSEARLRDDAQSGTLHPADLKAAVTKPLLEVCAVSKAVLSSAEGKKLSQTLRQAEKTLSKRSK
Description: Trypanosoma cruzi tyrosyl tRNA synthetase (TcYRS) _High Tyrosine SOP. Further: in the data most compounds retested in dose-response had high values. The format is functional. As to conditions: 30 µM.

Test [10] has as its target T4, Tyrosyl-tRNA synthetase, putative (Trypanosoma cruzi (strain CL Brener)). In words: Trypanosoma cruzi tyrosyl tRNA synthetase (TcYRS) SOP. It is filed as functional. To be noted: 30 µM.
Test [11] addresses Chromo domain-containing protein 1 (Saccharomyces cerevisiae (strain ATCC 204508 / S288c) (Baker's yeast)) (UniProt P32657). In words: ScCHD-1 Enzyme Inhibition Assay. Further: in the data most compounds retested in dose-response had high values. As to conditions: 30 µM. It is filed as functional.

Sequence of Protein translocase subunit SecA (Escherichia coli (strain K12)) (P10408 whole entry): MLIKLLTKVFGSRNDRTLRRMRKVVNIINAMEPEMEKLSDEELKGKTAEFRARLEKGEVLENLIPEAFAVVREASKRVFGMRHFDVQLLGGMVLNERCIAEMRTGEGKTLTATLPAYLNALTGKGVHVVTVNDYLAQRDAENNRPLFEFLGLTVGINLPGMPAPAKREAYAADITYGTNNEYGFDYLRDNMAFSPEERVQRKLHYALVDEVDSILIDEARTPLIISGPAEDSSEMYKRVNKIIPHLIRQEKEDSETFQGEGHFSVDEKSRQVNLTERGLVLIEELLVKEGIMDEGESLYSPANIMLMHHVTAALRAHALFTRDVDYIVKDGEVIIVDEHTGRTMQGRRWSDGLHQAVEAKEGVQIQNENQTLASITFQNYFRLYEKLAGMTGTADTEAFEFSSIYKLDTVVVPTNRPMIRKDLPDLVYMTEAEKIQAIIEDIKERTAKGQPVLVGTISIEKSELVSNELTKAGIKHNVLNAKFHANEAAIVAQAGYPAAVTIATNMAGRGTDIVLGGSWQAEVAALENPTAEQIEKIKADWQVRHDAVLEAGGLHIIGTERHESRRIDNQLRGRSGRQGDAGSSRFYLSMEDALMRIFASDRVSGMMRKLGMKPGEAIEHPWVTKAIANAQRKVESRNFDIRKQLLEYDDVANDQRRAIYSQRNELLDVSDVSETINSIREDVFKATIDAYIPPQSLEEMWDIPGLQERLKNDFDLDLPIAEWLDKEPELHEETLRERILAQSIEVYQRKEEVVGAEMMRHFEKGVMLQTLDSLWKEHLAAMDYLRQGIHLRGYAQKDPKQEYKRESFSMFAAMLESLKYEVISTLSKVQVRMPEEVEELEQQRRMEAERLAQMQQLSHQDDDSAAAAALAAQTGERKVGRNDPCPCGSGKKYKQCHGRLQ
Sequence of Chromo domain-containing protein 1 (Saccharomyces cerevisiae (strain ATCC 204508 / S288c) (Baker's yeast)) (P32657 whole entry, the tested form may be a part): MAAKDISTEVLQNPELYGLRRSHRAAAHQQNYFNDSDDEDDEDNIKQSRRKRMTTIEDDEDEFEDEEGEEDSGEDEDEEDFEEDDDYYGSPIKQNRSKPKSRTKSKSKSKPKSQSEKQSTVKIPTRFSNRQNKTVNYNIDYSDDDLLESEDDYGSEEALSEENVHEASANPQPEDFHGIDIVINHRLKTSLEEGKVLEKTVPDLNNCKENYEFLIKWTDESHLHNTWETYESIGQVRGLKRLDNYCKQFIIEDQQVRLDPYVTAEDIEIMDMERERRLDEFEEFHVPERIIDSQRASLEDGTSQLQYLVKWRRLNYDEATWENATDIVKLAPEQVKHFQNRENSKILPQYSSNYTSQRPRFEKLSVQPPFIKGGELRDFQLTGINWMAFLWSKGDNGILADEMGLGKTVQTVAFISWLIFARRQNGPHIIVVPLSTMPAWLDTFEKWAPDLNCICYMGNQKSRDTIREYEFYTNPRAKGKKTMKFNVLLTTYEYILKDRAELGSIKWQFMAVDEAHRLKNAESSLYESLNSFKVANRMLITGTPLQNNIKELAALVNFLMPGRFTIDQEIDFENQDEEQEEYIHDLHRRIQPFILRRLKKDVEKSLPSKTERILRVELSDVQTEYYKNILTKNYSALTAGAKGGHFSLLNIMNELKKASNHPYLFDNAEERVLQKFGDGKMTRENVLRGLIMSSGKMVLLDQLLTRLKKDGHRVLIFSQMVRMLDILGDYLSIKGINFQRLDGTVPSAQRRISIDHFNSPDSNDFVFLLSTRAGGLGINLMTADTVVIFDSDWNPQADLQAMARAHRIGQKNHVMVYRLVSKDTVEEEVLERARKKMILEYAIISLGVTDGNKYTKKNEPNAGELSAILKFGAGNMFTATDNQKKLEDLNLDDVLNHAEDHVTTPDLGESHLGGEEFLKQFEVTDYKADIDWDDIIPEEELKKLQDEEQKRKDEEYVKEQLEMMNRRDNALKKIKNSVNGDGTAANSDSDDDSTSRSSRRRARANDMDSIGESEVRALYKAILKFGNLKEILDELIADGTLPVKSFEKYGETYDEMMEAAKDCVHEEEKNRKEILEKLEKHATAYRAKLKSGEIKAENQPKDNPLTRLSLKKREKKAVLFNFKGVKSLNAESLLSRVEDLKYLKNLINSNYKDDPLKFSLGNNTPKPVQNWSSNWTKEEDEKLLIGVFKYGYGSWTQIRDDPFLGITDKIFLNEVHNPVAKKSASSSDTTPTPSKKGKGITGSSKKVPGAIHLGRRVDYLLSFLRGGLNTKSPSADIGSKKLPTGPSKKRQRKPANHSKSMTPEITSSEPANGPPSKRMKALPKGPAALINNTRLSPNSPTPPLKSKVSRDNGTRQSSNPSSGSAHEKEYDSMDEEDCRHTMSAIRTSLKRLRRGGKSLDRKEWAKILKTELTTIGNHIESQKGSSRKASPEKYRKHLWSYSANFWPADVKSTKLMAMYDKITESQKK
Sequence of Sialic acid-binding Ig-like lectin 9 (Homo sapiens) (Q9Y336 whole entry): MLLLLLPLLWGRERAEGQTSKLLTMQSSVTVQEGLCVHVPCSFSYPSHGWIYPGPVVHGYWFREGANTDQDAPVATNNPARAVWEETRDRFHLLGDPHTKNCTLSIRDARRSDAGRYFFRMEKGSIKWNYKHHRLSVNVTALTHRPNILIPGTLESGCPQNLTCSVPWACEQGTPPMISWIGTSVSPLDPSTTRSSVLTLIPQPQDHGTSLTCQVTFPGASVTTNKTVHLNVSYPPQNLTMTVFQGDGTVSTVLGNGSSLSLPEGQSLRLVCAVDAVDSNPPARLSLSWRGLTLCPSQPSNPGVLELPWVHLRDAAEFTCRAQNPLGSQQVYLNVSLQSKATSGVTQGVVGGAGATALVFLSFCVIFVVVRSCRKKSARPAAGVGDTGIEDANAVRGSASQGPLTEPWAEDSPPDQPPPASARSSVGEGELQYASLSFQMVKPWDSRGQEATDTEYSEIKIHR

Consider `CCCc1nnsc1C(=O)NCC1CCN(c2ccccn2)CC1`, for which the Percent Effect in test [1] is -0.329%; in [2], 11%; in [3] it was -5.48%; in [4], 2.44%; in [5] it was 4.5%; in test [6] it was 11.8%. Further, the Percent Effect in [7] was 21.3%; in test [8], 25.2%; in test [9], 5.38%; in test [10], 20%; in test [11], -6.53%.

For `Cc1nc(C)n(CC2CN(c3ccc(C#N)cn3)CCO2)n1` (stereo unspecified), the Percent Effect in test [1] was -4.11%; in test [2], 10.5%; in test [3], -4.42%; in test [4], 10.3%; in test [5], 5.88%; in [6] it was 1.44%. In addition, the Percent Effect in test [7] is 6.51%; in test [8], -2.74%; in test [9] it was 6.4%; in test [10] it was 18.5%; in test [11] it was -3.17%.

In the case of `COc1cccc(CN2CCCC(Nc3cccc(F)c3)C2)c1O` (stereo unspecified), the Percent Effect in test [1] is -5.42%; in test [2] it was 10.8%; in test [3] it was -4%; in test [4], 18.7%; in test [5], 7.33%; in test [6], 2.23%. The Percent Effect in test [7] is 5.24%; in test [8] it was 0.464%; in test [9] it was 3.23%; in test [10], 11.1%; in [11], -12.4%.

As to `Cc1ccsc1CNc1cc(N2CCCC2CO)ncn1` (stereo unspecified), the Percent Effect in [1] is -9.04%; in [2] it was 11.4%; in test [3] it was -19.2%; in [4], 6.66%; in test [5], 1.33%; in test [6], -1.07%. In addition, the Percent Effect in test [7] was 8.23%; in test [8], 12.1%; in [9], 0%; in [10], 17.7%; in [11], -31%.

On to `Cc1n[nH]c(C)c1NC(=O)CN1CCCC(CNC(=O)C(C)(C)C)C1` (stereo unspecified), for which the Percent Effect in [1] was -2.53%; in test [2] it was 2.63%; in test [3], 0.454%; in test [4], 5.58%; in test [5] it was -0.188%; in [6] it was 2.68%. For the same compound, the Percent Effect in test [7] is 8.19%; in [8], 21.7%; in test [9] it was -1.47%; in test [10], -2.44%; in test [11] it was 0.796%.

In the case of `Cn1c(C(=O)N2CCC(C(=O)N3CCCC3)CC2)c(Cl)c2ccccc21`, the Percent Effect is -4.1% in test [1]; 5.33% in test [2]; -1.92% in test [3]; 6.11% in test [4]; 2.82% in test [5]; 2.6% in [6]. Moreover, the Percent Effect in [7] is 25.5%; in test [8], 0.0464%; in test [9], 8.2%; in test [10] it was 13.6%; in test [11], -6.83%.

On to `COc1ccc(CCN2CCN(C(=O)c3scnc3C)CC2)cc1`, for which the Percent Effect is -2.7% in test [1]; 10.5% in [2]; 2.58% in [3]; 0.569% in [4]; 3.8% in [5]; -3.55% in test [6]. The Percent Effect is 16% in [7]; -22.1% in test [8]; 6.38% in [9]; 10.4% in test [10]; -3.62% in test [11].

Take `CS(=O)(=O)N1CC[C@H]2O[C@H](C(=O)NCCc3ccncc3)CC[C@H]21`: the Percent Effect is -7.37% in test [1]; 0% in test [2]; 5.86% in test [3]; -3.48% in [4]; -2.51% in [5]; -57.5% in test [6]. Further, the Percent Effect in test [7] was -1.03%; in [8], 15%; in test [9], 2.08%; in test [10], -15%; in test [11], 3.45%.

On to `CCn1cc(NC(=O)NCC(c2cccs2)N(C)C)cn1` (stereo unspecified), for which the Percent Effect in test [1] was 0.424%; in [2], 18.4%; in test [3], -2.49%; in test [4], 5.82%; in test [5], -3.76%; in test [6], -3.83%. The Percent Effect in test [7] is 7.69%; in test [8] it was 2.58%; in test [9], 5.39%; in [10] it was 19.5%; in test [11] it was -7.09%.

Turning to `CC(C)NC(=O)COc1nc(C(C)(C)C)no1`, the Percent Effect in test [1] was -4.03%; in test [2], 13.5%; in [3] it was -3.54%; in [4], 27.8%; in test [5], 5.21%; in [6] it was 0.952%. Moreover, the Percent Effect in test [7] was 4.31%; in [8] it was -3.96%; in [9], -0.529%; in test [10], 4.88%; in [11], -3.56%.

Regarding `Cc1noc(C)c1-c1cncc(C2CCCN2Cc2cncnc2)n1` (stereo unspecified), the Percent Effect in test [1] is -2.17%; in [2], 2.67%; in test [3], 6.8%; in test [4], -2.83%; in test [5], -3.54%; in test [6], 1.63%. In addition, the Percent Effect is 5.55% in test [7]; 18.2% in test [8]; 4.25% in test [9]; 8.97% in test [10]; -6.34% in test [11].

Values taken from ChEMBL document CHEMBL3988442, “University of Dundee, Small-Polar-MMV Screening Library” (2021).
